Measurements: PubChem BioAssay (NCATS)
Inconclusive results are not listed. A number with no mark means an inactive call. The source made the active and inactive calls. Calls follow the shape of the dose curve; as a rule, active = well fitted cell-killing curve with a large enough effect; inconclusive = small, poorly fitted or top-dose-only effect, or effect the other way; inactive = no such curve, though single readings can be large or run the other way.
Potency is read from the fitted curve at half-maximal effect.

Assay: Viability qHTS for spleen associated tyrosine kinase inhibitor (SYKi) drug resistant MV4-11 cells (AID 1963824); also: nearly all actives have a fitted effect of over 35% in size
Details: SYKi-resistant MV4-11 viability, CellTiter-Glo, 72 h; series mostly up to 45 µM; viability, % of control: at the top concentration
Summary of the method: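 CellTiter-Glo luminescence, read 10 min after reagent addition, reports viability after a 72 hr compound exposure. Cells are an MV4-11 line made resistant to SYK inhibition, seeded at 500 per well onto compound-containing plates.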
In the case of `CCc1cnn2c(NCc3ccc[n+]([O-])c3)cc(N3CCCCC3CCO)nc12` (configuration not stated), the Potency is reported as 0.0065 µM (active).
With `Brc1ccc([C@H]2CN3CCSC3=N2)cc1` the “viability, % of control” value was 62.7%.
In the case of `Nc1ccc(C(=O)Nc2ccccc2N)cc1`, the Potency is reported as 7.5 µM (active).
In the case of `Fc1ccc2c(CCNCc3cccc(OCC(F)(F)C(F)F)c3)c[nH]c2c1`, the Potency is reported as 16.4 µM (active).
For `CCCCCCCCCCCCOCCOCCOCCOCCOCCOCCOCCOCCOCCO`, the Potency was 5.96 µM (active).
With `C/C(=C\C(=O)C(C)C1CCC2C3=C(CCC21C)C1(C)CCC(=O)C(C)(C)C1(O)CC3)C(C)(C)O` (configuration not stated) the Potency was 10 µM (active).
For `CN(CCO)C1CCN(c2ccc(Nc3ncc4c5ccnc(F)c5n(C5CCCC5)c4n3)nc2)CC1`, the Potency was 0.0645 µM (active).
